The nature of test [1]: antimalarial activity against Dd2 strain (AID 2302;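 active means growth inhibition above 50% at the single 2 µM test dose, taken to imply half-maximal potency below 2 µM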;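 further: 0% = DMSO untreated growth and 100% = chloroquine plus artemisinin killed control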). As to conditions: P. falciparum Dd2 in RBCs, LDH growth readout, 72 h; at 2 µM; hits give high values.
Test [2] can be described thus: HepG2 cytotoxicity, primary screen, cytotoxicity control for P. falciparum antimalarial project, cell-based, ATP luminescence (AID 2303;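 active means inhibition above 50%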;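 further: 0% = DMSO wells and 100% = digitonin-killed cells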). The following applies: HepG2 viability, 24-48 h, at 10 µM, hits give high values.
For test [3], the target named is L-lactate dehydrogenase (Plasmodium falciparum (isolate CDC / Honduras)) (UniProt Q27743). Put plainly: PfLDH activity inhibition – cell lysate, 3D7 strain, counter-screen for P. falciparum growth inhibition project (AID 2304).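 Further: 0% = vehicle and 100% = reference inhibitor.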 As to conditions: P. falciparum 3D7 crude extract, LDH APAD/NBT absorbance; at 2 µM; hits give high values. Background: Counterscreens check selectivity or assay interference.

The nature of test [4]: inhibition of 3D7 malaria parasite growth – strain 3D7 (AID 2306).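 Further: 0% = DMSO wells and 100% = chloroquine plus artemisinin control wells.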 As to conditions: P. falciparum 3D7 erythrocytic growth, LDH absorbance, 72 h; at 2 µM; hits give high values.
The target in test [5] is Calcium-dependent protein kinase 1 (Plasmodium falciparum (isolate 3D7)) (UniProt P62344). Put plainly: PfCDPK1 kinase inhibitors, biochemical, TCAMS library (AID 1159585; cut-off not given, nearly all actives have IC50 up to about 0.98 µM;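 further: inhibitors leave more ATP so luminescence rises with inhibition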). The following applies: recombinant PfCDPK1, Kinase-Glo ATP depletion luminescence. Background: Kinase-Glo reads ATP consumption through a luciferase reaction.
Test [6] addresses Plasmodium falciparum protein kinase 6 (PK6, PF3D7_1337100) (UniProt Q8IDW1). The test is described as follows: PfPK6 kinase inhibitors, biochemical, TCAMS library (AID 1159586). As to conditions: recombinant PfPK6, Kinase-Glo ATP depletion luminescence.
The target in test [7] is Protein kinase 7 (PK7), Plasmodium falciparum 3D7 (PF3D7_0213400) (UniProt Q7YTF7). Put plainly: inhibition of Plasmodium PK7 catalytic activity – biochemical, TCAMS antimalarial set, Kinase-Glo luminescence (AID 1159587). The following applies: recombinant PfPK7, Kinase-Glo ATP depletion luminescence.
Test [8] concerns the target Calcium-dependent protein kinase 4 (Plasmodium falciparum (isolate 3D7)) (UniProt Q8IBS5). Put plainly: PfCDPK4 kinase inhibitors, biochemical, TCAMS library (AID 1159588; cut-off not given, nearly all actives have IC50 up to about 0.91 µM). As to conditions: recombinant PfCDPK4, Kinase-Glo ATP depletion luminescence.

The structures appear in SMILES notation. Values without a mark were called inactive. For some of these results: Results with a measured potency or affinity are listed apart. Active and inactive are the calls of the source. Unless noted, how the calls were made is not given here.

Sequence of Calcium-dependent protein kinase 1 (Plasmodium falciparum (isolate 3D7)) (P62344 whole entry, looked up): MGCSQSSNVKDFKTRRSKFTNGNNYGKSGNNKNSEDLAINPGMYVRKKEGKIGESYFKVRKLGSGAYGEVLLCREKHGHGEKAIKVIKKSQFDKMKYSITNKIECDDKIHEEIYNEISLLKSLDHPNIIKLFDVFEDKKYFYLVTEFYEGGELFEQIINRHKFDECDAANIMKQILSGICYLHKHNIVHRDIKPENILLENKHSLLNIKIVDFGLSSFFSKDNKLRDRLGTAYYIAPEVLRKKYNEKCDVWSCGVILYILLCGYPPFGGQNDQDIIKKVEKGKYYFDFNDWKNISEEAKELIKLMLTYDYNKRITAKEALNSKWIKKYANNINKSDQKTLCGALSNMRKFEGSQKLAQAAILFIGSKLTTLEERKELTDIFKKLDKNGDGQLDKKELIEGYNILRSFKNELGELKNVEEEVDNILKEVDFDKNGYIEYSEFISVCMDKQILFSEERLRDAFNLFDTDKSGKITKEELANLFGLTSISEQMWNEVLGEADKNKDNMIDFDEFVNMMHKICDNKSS
Sequence of L-lactate dehydrogenase (Plasmodium falciparum (isolate CDC / Honduras)) (Q27743 whole entry, looked up): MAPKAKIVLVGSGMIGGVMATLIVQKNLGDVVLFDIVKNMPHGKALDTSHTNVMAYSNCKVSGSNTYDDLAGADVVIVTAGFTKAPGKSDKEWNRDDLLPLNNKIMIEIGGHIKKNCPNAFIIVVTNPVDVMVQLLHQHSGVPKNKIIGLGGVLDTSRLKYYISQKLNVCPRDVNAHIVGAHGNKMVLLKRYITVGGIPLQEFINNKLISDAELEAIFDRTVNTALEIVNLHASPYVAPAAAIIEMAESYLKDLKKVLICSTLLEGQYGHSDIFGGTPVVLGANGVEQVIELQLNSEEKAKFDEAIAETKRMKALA
Sequence of Protein kinase 7 (PK7), Plasmodium falciparum 3D7 (PF3D7_0213400) (Q7YTF7 1-343): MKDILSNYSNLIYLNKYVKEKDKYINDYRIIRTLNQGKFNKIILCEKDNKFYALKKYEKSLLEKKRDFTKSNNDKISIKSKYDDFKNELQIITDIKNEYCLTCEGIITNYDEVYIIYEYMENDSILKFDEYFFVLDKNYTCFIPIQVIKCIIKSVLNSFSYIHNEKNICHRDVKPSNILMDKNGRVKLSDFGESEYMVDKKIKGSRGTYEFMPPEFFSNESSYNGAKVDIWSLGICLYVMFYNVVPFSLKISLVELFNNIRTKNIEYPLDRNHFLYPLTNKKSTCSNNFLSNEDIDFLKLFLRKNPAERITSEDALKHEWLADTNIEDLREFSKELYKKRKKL
Sequence of Plasmodium falciparum protein kinase 6 (PK6, PF3D7_1337100) (Q8IDW1 1-305): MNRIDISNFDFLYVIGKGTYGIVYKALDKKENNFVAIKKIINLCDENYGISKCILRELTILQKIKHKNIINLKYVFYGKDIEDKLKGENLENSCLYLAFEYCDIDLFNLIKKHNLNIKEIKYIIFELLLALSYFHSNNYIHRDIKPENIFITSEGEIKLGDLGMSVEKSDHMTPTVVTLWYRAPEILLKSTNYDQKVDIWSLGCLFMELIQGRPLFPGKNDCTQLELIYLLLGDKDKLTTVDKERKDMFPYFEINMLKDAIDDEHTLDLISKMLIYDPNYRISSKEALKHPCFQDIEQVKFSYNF
Sequence of Calcium-dependent protein kinase 4 (Plasmodium falciparum (isolate 3D7)) (Q8IBS5 whole entry, looked up): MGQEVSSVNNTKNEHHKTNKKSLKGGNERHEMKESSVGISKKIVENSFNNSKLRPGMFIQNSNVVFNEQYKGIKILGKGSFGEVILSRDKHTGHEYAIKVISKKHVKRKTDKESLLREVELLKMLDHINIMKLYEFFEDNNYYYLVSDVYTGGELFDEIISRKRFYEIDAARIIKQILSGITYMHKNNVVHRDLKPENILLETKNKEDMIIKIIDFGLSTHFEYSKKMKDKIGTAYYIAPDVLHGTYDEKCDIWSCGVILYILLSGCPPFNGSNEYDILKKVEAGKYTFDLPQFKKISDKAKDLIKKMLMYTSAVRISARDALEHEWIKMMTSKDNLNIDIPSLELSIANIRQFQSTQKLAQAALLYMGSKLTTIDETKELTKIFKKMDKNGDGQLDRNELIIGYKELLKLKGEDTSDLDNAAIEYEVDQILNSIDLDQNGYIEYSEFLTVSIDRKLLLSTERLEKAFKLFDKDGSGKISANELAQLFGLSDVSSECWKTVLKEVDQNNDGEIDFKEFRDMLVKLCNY

By inhibition is commonly meant the drop in the measured response relative to a control, in per cent. As to `CNS(=O)(=O)Cc1ccc(Nc2nccc(Nc3cccc4c3cnn4C(=O)Nc3ccccc3)n2)cc1`, the growth inhibition is 5% in test [1] and 89% (active) in test [4]. Also, the inhibition was 45% in test [2] and 1% in test [3]. Besides, the outcome in test [5], in test [6], in test [7] and in test [8] was inactive.

Consider `O=C(/C=C/c1ccc(Cl)c(Cl)c1)NCCCCCN1CCC(NC(=O)c2ccc(F)cc2)CC1`, for which the growth inhibition is 13% in test [1] and 102% (active) in test [4]. For the same molecule, the figures for the inhibition in test [2] and in test [3] were 14% and -1%, respectively. The outcome in test [5], in test [6], in test [7] and in test [8] was inactive.

With `O=C(N[C@@H](Cc1ccccc1)[C@H](O)CNC1CCCc2ccccc21)c1cc(C2CCCC2)cc(N2CCCC2=O)c1` (stereo not given in full), the results for the growth inhibition in test [1] and in test [4] were 99% (active) and 97% (active), respectively. Moreover, the results for the inhibition in test [2] and in test [3] were 31% and -7%, respectively. Further, the outcome in test [5], in test [6], in test [7] and in test [8] was inactive.

Turning to `CC(C)c1ccc(NC(=O)NC2CCN(CCCCCN(C)C(=O)/C=C/c3ccc(Cl)c(Cl)c3)C2)cc1` (stereo not given), the growth inhibition in test [1] was 3%; in test [4] it was 99% (active). Besides, the inhibition in test [2] was 28%; in test [3] it was -2%. The result in test [5], in test [6], in test [7] and in test [8] was inactive.

On to `COc1cc(Cc2cnc(N)nc2N)ccc1OCc1ccc(F)c(F)c1`, for which the values for the growth inhibition in test [1] and in test [4] were 31% and 90% (active), respectively. Besides, the inhibition is 10% in test [2] and 3% in test [3]. For the same molecule, the outcome in test [5], in test [6], in test [7] and in test [8] was inactive.

On to `COc1ccc(Cl)cc1NC(=O)C(C)Nc1ccc(-c2ccccc2)cc1` (stereo not given), for which the growth inhibition is 89% (active) in test [1] and 91% (active) in test [4]. Moreover, the inhibition in test [2] and in test [3] was -1% each time. Further, the result in test [5], in test [6], in test [7] and in test [8] was inactive.

As for `Cc1ccc(F)c(NC(=O)c2c(-c3c(F)cccc3Cl)noc2C)c1`, the growth inhibition in test [1] was 18%; in test [4] it was 90% (active). Also, the figures for the inhibition in test [2] and in test [3] were 13% and 0%, respectively. Moreover, the result in test [5], in test [6], in test [7] and in test [8] was inactive.

In the case of `Cc1cc(NN=Cc2ccccc2Cl)c2cc(C(F)(F)F)ccc2n1`, the results for the growth inhibition in test [1] and in test [4] were 75% (active) and 100% (active), respectively. In addition, the inhibition in test [2] and in test [3] was -4% each time. Moreover, the result in test [5], in test [6], in test [7] and in test [8] was inactive.

Take `CCOC(=O)c1[nH]c(-c2ccccc2)nc1NC(=S)NC1CCCCC1`: the growth inhibition in test [1] is 1%; in test [4], 96% (active). Further, the inhibition in test [2] is 6%; in test [3] it was 1%. Besides, the result in test [5], in test [6], in test [7] and in test [8] was inactive.

`O=S(=O)(Nc1cccc(CCN2CCC(N3CCCCC3)CC2)c1)c1ccc(Cl)cc1`: the values for the growth inhibition in test [1] and in test [4] were 23% and 94% (active), respectively. Moreover, the inhibition is 18% in test [2] and -1% in test [3]. Also, the result in test [5], in test [6], in test [7] and in test [8] was inactive.

For `COc1cc(C(=O)Nc2cccc(-c3cn4ccc(C)cc4n3)c2)cc(OC)c1OC`, the growth inhibition was 83% (active) in test [1] and 97% (active) in test [4]. In addition, the inhibition in test [2] is -1%; in test [3] it was 1%. The result in test [5], in test [6], in test [7] and in test [8] was inactive.

As to `CCn1c(-c2nonc2N)nc2c(-c3cccc(NC(=O)Nc4cccc(OC)c4)c3)ncc(OCCCN)c21`, the growth inhibition is 69% (active) in test [1] and 92% (active) in test [4]. In addition, the inhibition in test [2] is 1%; in test [3], 4%. The result in test [5], in test [6], in test [7] and in test [8] was inactive.

`NC(N)=Nc1ccc(OCCCCCOc2ccc(N=C(N)N)cc2)cc1`: the growth inhibition in test [1] was 100% (active); in test [4], 99% (active). Also, the inhibition in test [2] was 12%; in test [3], -1%. For the same molecule, the result in test [5], in test [6], in test [7] and in test [8] was inactive.

With `CO/C(=C\C=C\c1cc2cc(Cl)c(Cl)cc2[nH]1)C(=O)NCCCN1CCN(Cc2ccccc2)CC1`, the figures for the growth inhibition in test [1] and in test [4] were 65% (active) and 94% (active), respectively. Besides, the inhibition in test [2] is 45%; in test [3], -2%. For the same molecule, the result in test [5], in test [6], in test [7] and in test [8] was inactive.

Turning to `COc1cccc(-c2nc3c(N4CCN(c5ccncc5)CC4)cccc3n2CC2CCCCCN2)n1` (stereo not given), the growth inhibition was 31% in test [1] and 91% (active) in test [4]. For the same molecule, the inhibition in test [2] was 12%; in test [3], 3%. In addition, the outcome in test [5], in test [6], in test [7] and in test [8] was inactive.

For the molecule `Cc1c(Cl)cccc1S(=O)(=O)Nc1ccc(CCN2CCC(N)CC2)cc1`, the growth inhibition is 4% in test [1] and 90% (active) in test [4]. Further, the inhibition was 23% in test [2] and 0% in test [3]. For the same molecule, the outcome in test [5], in test [6], in test [7] and in test [8] was inactive.

For the molecule `COc1ccc(Cn2c(Nc3cccc(C(F)(F)F)c3)nc3cc(C(=O)NCCN4CCCC4)cnc32)cc1Cl`, the values for the growth inhibition in test [1] and in test [4] were 31% and 97% (active), respectively. Besides, the inhibition is 10% in test [2] and 0% in test [3]. Besides, the result in test [5], in test [6], in test [7] and in test [8] was inactive.

Regarding `CCc1c[nH]c2c(N3CCCCS3(=O)=O)cc(C(=O)N[C@@H](Cc3ccccc3)[C@H](O)CNCc3cccc(OC)c3)cc12`, the figures for the growth inhibition in test [1] and in test [4] were 91% (active) and 86% (active), respectively. The inhibition was 0% in test [2] and -3% in test [3]. Moreover, the result in test [5], in test [6], in test [7] and in test [8] was inactive.

On to `N#Cc1ccc(N2CCN(Cc3ccc(-c4ccc(-c5nc6ccccc6[nH]5)s4)cc3)CC2)nc1`, for which the growth inhibition in test [1] was 63% (active); in test [4], 99% (active). In addition, the inhibition in test [2] was 17%; in test [3], 2%. For the same molecule, the result in test [5], in test [6], in test [7] and in test [8] was inactive.

Turning to `Cc1cccc2c(C(=O)NC3CCN(Cc4ccccc4)CC3)cc(-c3cccnc3)nc12`, the growth inhibition was 10% in test [1] and 81% (active) in test [4]. The results for the inhibition in test [2] and in test [3] were 12% and -2%, respectively. For the same molecule, the outcome in test [5], in test [6], in test [7] and in test [8] was inactive.

For the origin of these results see PubChem BioAssay.
